Our source for the binding signal values is paper PMC11006913.

Assay in all cases: PBM; 200 nM protein, PBS
What all share (settings): dsDNA, one strand shown

Test [1] concerns the target HESX1 (Homo sapiens, UniProt Q9UBX0 95-180, R165K).
Test [2] has as its target ALX4 (Homo sapiens, UniProt Q9H161 200-286).
In test [3] the target is ALX4 (Homo sapiens, UniProt Q9H161 200-286, Q225E).
The target of test [4] is HESX1 (Homo sapiens, UniProt Q9UBX0 95-180).
Test [5] addresses HESX1 (Homo sapiens, UniProt Q9UBX0 95-180, R109Q).
Test [6] concerns the target HESX1 (Homo sapiens, UniProt Q9UBX0 95-180, P111T).
The target in test [7] is HESX1 (Homo sapiens, UniProt Q9UBX0 95-180, F115L).
Chain of HESX1 (Homo sapiens, UniProt Q9UBX0 95-180, F115L) (Q9UBX0 95-180 F115L): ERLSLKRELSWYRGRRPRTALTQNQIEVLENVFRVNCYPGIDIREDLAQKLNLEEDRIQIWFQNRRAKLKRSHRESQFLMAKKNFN
The target in another test is HOXB6 (Homo sapiens, UniProt P17509 132-218, K202E).
Chain of HOXB6 (P17509 132-218 K202E): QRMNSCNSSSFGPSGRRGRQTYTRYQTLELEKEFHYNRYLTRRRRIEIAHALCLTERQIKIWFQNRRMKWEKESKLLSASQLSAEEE
The target in test [8] is MSX2 (Homo sapiens, UniProt P35548 130-214, R199I).
Chain of MSX2 (Homo sapiens, UniProt P35548 130-214, R199I) (P35548 130-214 R199I): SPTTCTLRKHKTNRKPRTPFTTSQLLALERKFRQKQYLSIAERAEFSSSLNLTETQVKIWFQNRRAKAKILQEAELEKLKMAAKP
In test [9] the target is ALX3 (Homo sapiens, UniProt O95076 139-225, N203Q).
Chain of ALX3 (Homo sapiens, UniProt O95076 139-225, N203Q) (O95076 139-225 N203Q): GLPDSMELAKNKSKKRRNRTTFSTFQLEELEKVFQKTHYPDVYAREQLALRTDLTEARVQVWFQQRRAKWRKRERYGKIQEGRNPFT
The target of test [10] is T1, PAX4 (Homo sapiens, UniProt O43316 9-242, F177V).
T1 sequence: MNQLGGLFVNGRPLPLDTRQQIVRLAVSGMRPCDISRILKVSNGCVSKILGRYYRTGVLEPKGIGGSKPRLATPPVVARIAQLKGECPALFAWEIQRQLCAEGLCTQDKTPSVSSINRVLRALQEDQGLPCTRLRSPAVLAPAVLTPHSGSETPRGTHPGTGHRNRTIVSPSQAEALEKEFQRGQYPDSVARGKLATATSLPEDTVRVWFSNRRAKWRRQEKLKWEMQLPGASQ

Test [11] addresses MSX2 (Homo sapiens, UniProt P35548 130-214).
Test [12] addresses MSX2 (Homo sapiens, UniProt P35548 130-214, F161Y).
Test [13] concerns the target ALX3 (Homo sapiens, UniProt O95076 139-225, N203S).
The next test addresses T2, NKX2-6 (Homo sapiens, UniProt A6NCS4 118-204, R150C).
T2 sequence: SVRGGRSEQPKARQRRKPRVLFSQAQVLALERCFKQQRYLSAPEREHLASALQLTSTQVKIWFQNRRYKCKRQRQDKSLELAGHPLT

Test [14] addresses PRRX1 (Homo sapiens, UniProt P54821 80-166, F113S).
Test [15] deals with ALX1 (Homo sapiens, UniProt Q15699 118-204, L144V).
Chain of ALX1 (Homo sapiens, UniProt Q15699 118-204, L144V) (Q15699 118-204 L144V): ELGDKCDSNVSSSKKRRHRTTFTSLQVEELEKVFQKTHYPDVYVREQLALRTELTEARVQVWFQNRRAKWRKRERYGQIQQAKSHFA
The target in test [16] is ALX1 (Homo sapiens, UniProt Q15699 118-204, L144R).
Chain of ALX1 (Homo sapiens, UniProt Q15699 118-204, L144R) (Q15699 118-204 L144R): as the sequence (Q15699 118-204 L144V) above, with V27R counted along it
Test [17] addresses T3, PAX4 (Homo sapiens, UniProt O43316 9-242, F177Y).
T3 sequence: T1 sequence with V169Y

Test [18] concerns the target PROP1 (Homo sapiens, UniProt O75360 56-141).
The target of test [19] is PROP1 (Homo sapiens, UniProt O75360 56-141, R99H).
Chain of PROP1 (Homo sapiens, UniProt O75360 56-141, R99H) (O75360 56-141 R99H): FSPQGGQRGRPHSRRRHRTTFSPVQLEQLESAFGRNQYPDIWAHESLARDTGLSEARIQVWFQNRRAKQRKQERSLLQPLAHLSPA
Test [20] concerns the target ALX3 (Homo sapiens, UniProt O95076 139-225, L168V).
Test [21] has as its target PROP1 (Homo sapiens, UniProt O75360 56-141, F88S).
Test [22] deals with ALX1 (Homo sapiens, UniProt Q15699 118-204).
Chain of ALX1 (Homo sapiens, UniProt Q15699 118-204) (Q15699 118-204): as the sequence (Q15699 118-204 L144V) above, with V27L counted along it
The target in test [23] is PRRX1 (Homo sapiens, UniProt P54821 80-166).
Chain of PRRX1 (Homo sapiens, UniProt P54821 80-166) (P54821 80-166): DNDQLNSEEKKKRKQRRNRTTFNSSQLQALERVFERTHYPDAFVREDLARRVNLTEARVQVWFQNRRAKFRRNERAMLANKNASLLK

Changes are numbered by the printed parent chain.

Chain of HESX1 (Homo sapiens, UniProt Q9UBX0 95-180, R165K) (Q9UBX0 95-180 R165K): as the sequence (Q9UBX0 95-180 F115L) above, with L21F, R71K counted along it
Chain of HESX1 (Homo sapiens, UniProt Q9UBX0 95-180, P111T) (Q9UBX0 95-180 P111T): as the sequence (Q9UBX0 95-180 F115L) above, with P17T, L21F counted along it
Chain of HESX1 (Homo sapiens, UniProt Q9UBX0 95-180, R109Q) (Q9UBX0 95-180 R109Q): as the sequence (Q9UBX0 95-180 F115L) above, with R15Q, L21F counted along it
Chain of ALX4 (Homo sapiens, UniProt Q9H161 200-286, Q225E) (Q9H161 200-286 Q225E): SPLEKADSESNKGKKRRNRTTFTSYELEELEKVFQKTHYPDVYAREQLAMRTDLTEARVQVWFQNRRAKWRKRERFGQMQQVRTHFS
Chain of HESX1 (Homo sapiens, UniProt Q9UBX0 95-180) (Q9UBX0 95-180): as the sequence (Q9UBX0 95-180 F115L) above, with L21F counted along it
Chain of ALX4 (Homo sapiens, UniProt Q9H161 200-286) (Q9H161 200-286): as the sequence (Q9H161 200-286 Q225E) above, with E26Q counted along it
Chain of MSX2 (Homo sapiens, UniProt P35548 130-214, F161Y) (P35548 130-214 F161Y): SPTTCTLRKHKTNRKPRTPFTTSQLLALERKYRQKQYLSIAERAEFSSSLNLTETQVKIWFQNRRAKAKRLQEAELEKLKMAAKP
Chain of MSX2 (Homo sapiens, UniProt P35548 130-214) (P35548 130-214): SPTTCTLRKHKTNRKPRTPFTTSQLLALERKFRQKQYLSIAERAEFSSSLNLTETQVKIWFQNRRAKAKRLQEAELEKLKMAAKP
Chain of PRRX1 (Homo sapiens, UniProt P54821 80-166, F113S) (P54821 80-166 F113S): as the sequence (P54821 80-166) above, with F34S counted along it
Chain of ALX3 (Homo sapiens, UniProt O95076 139-225, N203S) (O95076 139-225 N203S): as the sequence (O95076 139-225 N203Q) above, with Q65S counted along it
Chain of PROP1 (Homo sapiens, UniProt O75360 56-141) (O75360 56-141): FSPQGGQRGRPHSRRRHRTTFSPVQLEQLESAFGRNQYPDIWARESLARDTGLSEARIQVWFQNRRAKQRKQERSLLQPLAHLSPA
Chain of PROP1 (Homo sapiens, UniProt O75360 56-141, F88S) (O75360 56-141 F88S): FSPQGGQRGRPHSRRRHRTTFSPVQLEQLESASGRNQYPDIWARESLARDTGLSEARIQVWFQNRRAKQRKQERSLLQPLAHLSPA
Chain of ALX3 (Homo sapiens, UniProt O95076 139-225, L168V) (O95076 139-225 L168V): as the sequence (O95076 139-225 N203Q) above, with L30V, Q65N counted along it

Take CCCAGTGC: the binding signal in the test with HESX1 [1] is 6.38 upbm affinity estimate (log intensity, higher = more binding, comparable within an allelic series); with ALX4 [2] it was 8 upbm affinity estimate (log intensity, higher = more binding, comparable within an allelic series); with ALX4 [3], 8.11 upbm affinity estimate (log intensity, higher = more binding, comparable within an allelic series); with HESX1 [4] it was 6.3 upbm affinity estimate (log intensity, higher = more binding, comparable within an allelic series); with HESX1 [5] it was 6.56 upbm affinity estimate (log intensity, higher = more binding, comparable within an allelic series); with HESX1 [6], 6.45 upbm affinity estimate (log intensity, higher = more binding, comparable within an allelic series). The binding signal in the test with HESX1 [7] was 6.56 upbm affinity estimate (log intensity, higher = more binding, comparable within an allelic series).
With TATGGTAA, the binding signal was 7.45 upbm affinity estimate (log intensity, higher = more binding, comparable within an allelic series) with HESX1 [1] and 7.53 upbm affinity estimate (log intensity, higher = more binding, comparable within an allelic series) with HESX1 [4].
TAATTGTA: the binding signal in the test with HESX1 [1] was 11.4 upbm affinity estimate (log intensity, higher = more binding, comparable within an allelic series); with HOXB6, 10 upbm affinity estimate (log intensity, higher = more binding, comparable within an allelic series); in the test with HESX1 [4], 11.8 upbm affinity estimate (log intensity, higher = more binding, comparable within an allelic series); with MSX2 [8], 12.5 upbm affinity estimate (log intensity, higher = more binding, comparable within an allelic series); with ALX3 [9] it was 8.59 upbm affinity estimate (log intensity, higher = more binding, comparable within an allelic series); with PAX4 [10] it was 10.5 upbm affinity estimate (log intensity, higher = more binding, comparable within an allelic series). Moreover, the binding signal with MSX2 [11] was 13.6 upbm affinity estimate (log intensity, higher = more binding, comparable within an allelic series); with HESX1 [5], 8.46 upbm affinity estimate (log intensity, higher = more binding, comparable within an allelic series); with HESX1 [6], 10.1 upbm affinity estimate (log intensity, higher = more binding, comparable within an allelic series); with MSX2 [12], 13.3 upbm affinity estimate (log intensity, higher = more binding, comparable within an allelic series); with HESX1 [7], 7.75 upbm affinity estimate (log intensity, higher = more binding, comparable within an allelic series); with ALX3 [13], 8.7 upbm affinity estimate (log intensity, higher = more binding, comparable within an allelic series).
With GAGTCGCC, the binding signal in the test with HESX1 [1] is 6.49 upbm affinity estimate (log intensity, higher = more binding, comparable within an allelic series); with ALX4 [2], 8.18 upbm affinity estimate (log intensity, higher = more binding, comparable within an allelic series); in the test with ALX4 [3], 8.37 upbm affinity estimate (log intensity, higher = more binding, comparable within an allelic series); in the test with HESX1 [4], 6.48 upbm affinity estimate (log intensity, higher = more binding, comparable within an allelic series); in the test with NKX2-6, 9.64 upbm affinity estimate (log intensity, higher = more binding, comparable within an allelic series); with HESX1 [5], 6.47 upbm affinity estimate (log intensity, higher = more binding, comparable within an allelic series). Further, the binding signal in the test with HESX1 [6] is 6.56 upbm affinity estimate (log intensity, higher = more binding, comparable within an allelic series); in the test with HESX1 [7], 6.36 upbm affinity estimate (log intensity, higher = more binding, comparable within an allelic series).
For the sequence ATTATTTG, the binding signal with HESX1 [1] was 8.97 upbm affinity estimate (log intensity, higher = more binding, comparable within an allelic series); in the test with HESX1 [4], 8.9 upbm affinity estimate (log intensity, higher = more binding, comparable within an allelic series).
As for ATTAAGGA, the binding signal with HESX1 [1] is 8.58 upbm affinity estimate (log intensity, higher = more binding, comparable within an allelic series); with HESX1 [4] it was 9.12 upbm affinity estimate (log intensity, higher = more binding, comparable within an allelic series).
As to GAGCAGCC, the binding signal was 6.52 upbm affinity estimate (log intensity, higher = more binding, comparable within an allelic series) with HESX1 [1]; 8.07 upbm affinity estimate (log intensity, higher = more binding, comparable within an allelic series) in the test with ALX4 [2]; 8.24 upbm affinity estimate (log intensity, higher = more binding, comparable within an allelic series) with ALX4 [3]; 6.51 upbm affinity estimate (log intensity, higher = more binding, comparable within an allelic series) with HESX1 [4]; 6.47 upbm affinity estimate (log intensity, higher = more binding, comparable within an allelic series) with HESX1 [5]; 6.43 upbm affinity estimate (log intensity, higher = more binding, comparable within an allelic series) with HESX1 [6]. In addition, the binding signal with HESX1 [7] is 6.53 upbm affinity estimate (log intensity, higher = more binding, comparable within an allelic series).
Turning to AGGGTATA, the binding signal with HESX1 [1] is 7.35 upbm affinity estimate (log intensity, higher = more binding, comparable within an allelic series); in the test with HESX1 [4], 7.42 upbm affinity estimate (log intensity, higher = more binding, comparable within an allelic series).
For AATTATCA, the binding signal was 11.4 upbm affinity estimate (log intensity, higher = more binding, comparable within an allelic series) with HESX1 [1]; 11.2 upbm affinity estimate (log intensity, higher = more binding, comparable within an allelic series) with PRRX1 [14]; 11.5 upbm affinity estimate (log intensity, higher = more binding, comparable within an allelic series) in the test with HESX1 [4]; 12.3 upbm affinity estimate (log intensity, higher = more binding, comparable within an allelic series) in the test with MSX2 [8]; 11.3 upbm affinity estimate (log intensity, higher = more binding, comparable within an allelic series) with ALX1 [15]; 11.1 upbm affinity estimate (log intensity, higher = more binding, comparable within an allelic series) in the test with ALX1 [16]. Also, the binding signal was 13.3 upbm affinity estimate (log intensity, higher = more binding, comparable within an allelic series) with MSX2 [11]; 10.9 upbm affinity estimate (log intensity, higher = more binding, comparable within an allelic series) with PAX4 [17]; 11 upbm affinity estimate (log intensity, higher = more binding, comparable within an allelic series) in the test with PROP1 [18]; 8.56 upbm affinity estimate (log intensity, higher = more binding, comparable within an allelic series) with HESX1 [5]; 10.6 upbm affinity estimate (log intensity, higher = more binding, comparable within an allelic series) in the test with PROP1 [19]; 10.1 upbm affinity estimate (log intensity, higher = more binding, comparable within an allelic series) in the test with HESX1 [6]. In addition, the binding signal with ALX3 [20] was 9.73 upbm affinity estimate (log intensity, higher = more binding, comparable within an allelic series); with PROP1 [21] it was 7.71 upbm affinity estimate (log intensity, higher = more binding, comparable within an allelic series); in the test with MSX2 [12], 13 upbm affinity estimate (log intensity, higher = more binding, comparable within an allelic series); with HESX1 [7], 7.79 upbm affinity estimate (log intensity, higher = more binding, comparable within an allelic series); with ALX1 [22], 12 upbm affinity estimate (log intensity, higher = more binding, comparable within an allelic series); in the test with PRRX1 [23] it was 13.3 upbm affinity estimate (log intensity, higher = more binding, comparable within an allelic series).
With AATGTAAG, the binding signal in the test with HESX1 [1] was 7.66 upbm affinity estimate (log intensity, higher = more binding, comparable within an allelic series); with HESX1 [4] it was 7.68 upbm affinity estimate (log intensity, higher = more binding, comparable within an allelic series).
